Source: PubChem BioAssay (National Center for Advancing Translational Sciences (NCATS))
An excerpt weighted towards active compounds, which were near 12% of everything screened.
G9a inh: blocks human histone lysine methyltransferase G9a | Q96KQ7 | G9a H3K9 monomethylation, AlphaScreen, 2 h | Potency, µM (top dose mostly 102 µM), actives largely listed as inhibitors | 350,000 compounds, 8.8% hits; note: nearly all actives have a fitted effect of over 75% in size
Target sequence (Q96KQ7 913-1193 limits assumed): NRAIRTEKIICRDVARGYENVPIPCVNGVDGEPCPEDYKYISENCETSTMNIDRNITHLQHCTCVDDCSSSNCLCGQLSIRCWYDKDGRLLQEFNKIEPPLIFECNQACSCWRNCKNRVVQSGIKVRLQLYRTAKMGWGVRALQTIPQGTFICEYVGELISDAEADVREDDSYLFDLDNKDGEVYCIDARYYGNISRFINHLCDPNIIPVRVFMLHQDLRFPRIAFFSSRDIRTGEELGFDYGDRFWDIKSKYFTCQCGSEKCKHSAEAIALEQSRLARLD
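AlphaScreen read-out: biotin-H3K9 peptide (500 nM) methylation by 20 nM enzyme with 20 uM SAM, 2 h at room temperature after 15 min compound preincubation; anti-monomethyl H3K9 antibody plus donor/acceptor beads, 10 min dark.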
JMJD2A Tudor: inhibitors of human JMJD2A Tudor domain; 390,000 compounds, 4.4% hits; AlphaScreen JMJD2A-Tudor / H3K4me3 peptide binding; AID 504339; Potency, µM (titrated, usually from 114 µM), most hits filed as inhibitors; O75164; note: nearly all actives have a fitted effect of over 50% in size
BAZ2B inh: blocks human BAZ2B | 360,000 compounds, 4.4% hits | AlphaScreen BAZ2B-H3K14Ac peptide displacement | Q9UIF8 | Potency, µM (titrated, usually from 114 µM), actives largely listed as inhibitors; note: nearly all actives have a fitted effect of over 60% in size
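In this displacement format the biotinylated H3(5-23) peptide acetylated at Lys14 serves as ligand at 50 nM, with BAZ2B at 50 nM in PBS pH 7.4 containing 0.01% Tween-20. Donor and acceptor beads are 10 ug/mL final.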
Sfp inh: blocks B. subtilis Sfp PPTase activity; Q9F4F7; Biochemical Sfp PPTase activity, qHTS; Potency, µM, hits mostly inhibitors; 310,000 compounds, 3.5% hits; AID 1490;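 note: the enzyme is Sfp with the accession as filed and its product quenches rhodamine fluorescence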
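Reaction rates are the 30-min fluorescence difference (ex 525, em 598 nm) in wells containing 15 nM Sfp, 5 uM rhodamine-CoA and 12.5 uM BHQ-2-YbbR at pH 7.6 with 10 mM MgCl2.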
L3MBTL1 inh: inhibitors of human L3MBTL1; 230,000 compounds, 0.66% hits; AlphaScreen L3MBTL1–H3K9me1 peptide binding; Q9Y468; Potency, µM (series often up to 57.1 µM), actives largely listed as inhibitors; note: nearly all actives have a fitted effect of over 60% in size
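L3MBTL1 (50 nM) pre-complexed 30 min with biotinylated H3(1-15)K9me1 peptide (75 nM), then compounds added for 30 min at room temperature; AlphaScreen streptavidin donor/nickel chelate acceptor beads (10 ug/mL final) read after 30 min dark incubation.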
HP1b chromo inh: HP1-beta chromodomain-methylated histone interaction inhibition; AID 540317; P83916; Potency, µM (doses to about 114 µM), most hits filed as inhibitors; 390,000 compounds, 0.56% hits; AlphaScreen HP1-beta / biotin-H3K9me3 peptide binding; note: nearly all actives have a fitted effect of over 70% in size
Target sequence (P83916 whole entry, looked up): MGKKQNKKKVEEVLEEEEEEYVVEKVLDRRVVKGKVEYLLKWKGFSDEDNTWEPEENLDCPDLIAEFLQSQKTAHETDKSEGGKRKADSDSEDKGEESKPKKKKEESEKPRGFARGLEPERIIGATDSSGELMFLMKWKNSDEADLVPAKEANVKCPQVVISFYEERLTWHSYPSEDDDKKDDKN
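AlphaScreen: HP1-beta (50 nM) preformed 30 min with biotin-H3(1-18)K9me3 peptide (50 nM) in PBS pH 7.4, 0.01% Tween-20. Compound added for 30 min at RT, then streptavidin donor/nickel chelate acceptor beads (10 ug/mL) for 30 min.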
Numbers stand for hits; - = inactive; ? = inconclusive; . = no result shown; [ ] = another dose, or the depositor's remark. Calls come from the whole dose curve; as a rule, active = well fitted curve in the direction sought with a large enough effect; inconclusive = small, poorly fitted or top-dose-only effect, or another doubt; inactive = no such curve, though single readings can be large; an effect the other way counts as inactive or inconclusive.

SMILES | G9a inh | JMJD2A Tudor | BAZ2B inh | Sfp inh | L3MBTL1 inh | HP1b chromo inh
Cc1ccsc1C(=O)N1CCCC(CO)(Cc2ccccc2)C1 (configuration not stated) | - | - | - | - | . | -
COc1cc2ccccc2cc1C(=O)N(CCN(C)C)c1nc2c(F)cc(F)cc2s1 | 31.6µM | ? | ? | - | . | -
COc1ccc(C(CNC(=O)Cn2c(=O)oc3ccccc32)N(C)C)cc1 (configuration not stated) | 8.91µM | - | - | 20µM | . | -
COc1ccc(Cn2c(C(=O)O)c(CNCCc3ccco3)c3ccc(C)cc32)cc1 | ? | - | ? | . | . | -
CCOC(=O)c1c(-c2ccccc2)csc1NC(=O)CCN1CCOCC1 | ? | 2µM | 50µM | 50µM | - | ?
O=C(Cc1c(O)c2ccccc2[nH]c1=O)NCc1ccccc1F | 71µM | - | - | - | - | -
CCC1(c2ccccc2)NC(=O)N(CC(=O)Nc2cccc(S(=O)(=O)N3CCCCC3)c2)C1=O (configuration not stated) | 45µM | - | - | . | - | -
COC(=O)c1nc(NC(=S)NC(=O)c2cccs2)sc1C | 50µM | - | - | - | . | -
O=C(O)COc1ccccc1/C=N/NC(=O)CNC(=O)c1ccc(F)cc1 | . | -[11.4 µM] | ? | - | . | -
CCc1ccc(NC(=O)CC2C(=O)N(c3cccc(OC)c3)C(=O)N2Cc2ccco2)cc1 (configuration not stated) | ? | - | - | . | . | -
CSc1ccc(CN(C)CC(=O)Nc2ccc(C)cc2Br)cc1 | - | - | - | - | - | -
CC(=O)N1CCN(Cc2nc3cc(NC(=O)COc4cccc(C)c4)ccc3n2C)CC1 | 6.3µM | - | ? | - | . | -
C[C@]12CCC(=O)C=C1[C@@H]1C[C@H]1[C@H]1[C@@H]3[C@@H]4C[C@H]4[C@@]4(CCC(=O)O4)[C@@]3(C)CC[C@@H]12 | - | . | . | - | . | .
CC(c1ccccc1)N1CC(C(=O)N2CCN(Cc3ccc(C#N)cc3)CC2)CC1=O (configuration not stated) | - | - | - | . | - | -
CC(C)NCCOc1cccc(Br)c1 | 50.1µM | - | ? | - | . | -
Cc1ccc(NC(=O)c2cc(=O)[nH]c3ccccc23)cc1C | . | - | - | - | - | -
CCCCOCC1CN(c2ccccc2)C(=O)CS1 (configuration not stated) | - | - | - | - | - | -
CC(=O)c1cc2c(s1)c1cnn(Cc3ccccc3F)c(=O)c1n2C | . | - | . | . | . | .
CCCCCC1C(=O)N2C=C(c3ccccc3)c3ccccc3N2C1=O (configuration not stated) | . | 56µM | . | . | . | ?
Cc1cccc(NS(=O)(=O)c2ccc3[nH]c4c(c3c2)CCCCCC4)c1 | 16µM | ? | - | . | . | -
CC1c2ccccc2N(NC(=O)Cc2ccccc2)C1C (configuration not stated) | - | - | - | - | - | -
COc1cccc(C(=O)NC2CCN(CC(=O)NCc3ccccc3OC)CC2)c1 | - | - | - | - | - | -
COCCNC(=O)Cc1c(C)c2c(cc(C)c3c(C(C)(C)C)coc32)oc1=O | - | - | - | - | . | -
CC1(C)CC(=O)C(C(C2=C(O)CC(C)(C)CC2=O)c2ccc(Cl)c([N+](=O)[O-])c2)C(=O)C1 (configuration not stated) | ? | - | - | - | - | -
COc1ccc(C(=O)/C=C/c2cc(OC)c(O)c(OC)c2)c(F)c1 | 8.91µM | - | ? | 79.4µM | - | -
SMILES | G9a inh | JMJD2A Tudor | BAZ2B inh | Sfp inh | L3MBTL1 inh | HP1b chromo inh
Clc1ncc(C#Cc2ccccc2)c2ncncc12 | . | - | . | . | . | -
CCOc1cc(/C=C2\C(=O)N(c3cccc(C(=O)O)c3)N=C2C(F)(F)F)ccc1OCC(=O)Nc1ccccc1OC | . | . | 50µM | - | . | .
O=C1c2ccccc2C(=O)c2c(NCCCN(CCO)CCO)cccc21 | 45µM | 40µM | 28µM | - | ? | 25µM
CC(C)c1ccc(-c2noc(SCC(=O)N3CCCCC3)n2)cc1 | - | - | - | . | . | -
Cn1cccc1C(=O)N1CCC[C@@]2(CCN(c3ccncc3)C2)C1 | -[12.7 µM] | . | . | - | . | .
COc1ccc(-c2nnc(NC(=O)C3=COCCO3)o2)cc1 | - | - | 28µM | - | - | -
Cc1ccccc1Nc1nnc(SCC(=O)N(C)C2CCS(=O)(=O)C2)s1 (configuration not stated) | 32µM | - | - | - | - | -
CCCCC(=O)Nc1sc(C(=O)N(CC)CC)c(C)c1C(=O)OC | 2.2µM | 71µM | - | 13µM | - | ?
COCc1nnc(NC(=O)C2CC(=O)N(C3CCCC3)C2)s1 (configuration not stated) | 28.2µM | - | - | ? | . | -
Cc1cc(=O)n2nc(N3CCCC(C(=O)NCc4ccco4)C3)sc2n1 (configuration not stated) | -[12.7 µM] | - | - | - | . | -
COc1ccccc1OCC(=O)NCCCn1ccnc1 | - | - | 79µM | - | ? | -
COc1ccc(-n2c(=O)c3ccc(C(=O)NCc4ccc(C)cc4)cc3n(Cc3ccc(Cl)cc3)c2=O)cc1 | - | - | . | . | . | -
CCCc1cc(CNC(=O)C2CCC(=O)N(Cc3ccccc3OC)C2)on1 (configuration not stated) | ? | - | - | - | . | -
COc1ccc(C=NNc2nc3ccccc3s2)cc1 | . | - | . | . | . | -
C=Cc1nc(Nc2cc(F)cc(F)c2)nc(NC2CCCC2)n1 | . | - | . | . | . | .
CN1CCN(C(=O)CCCN2C(=O)/C(=C/c3ccc(Cl)cc3)SC2=S)CC1 | -[12.7 µM] | ? | ? | . | - | -
Cc1ccsc1/C=N/n1cnnc1 | - | - | - | - | - | -
CCOc1cc(/C=N/Nc2ccc(C(=O)O)cc2)ccc1OC(=O)c1ccccc1C | 35.5µM | ? | ? | - | . | -
c1ccc(N2CCN(Cc3ccc4c(c3)OCO4)CC2)nc1 | . | 28.2µM | . | . | . | ?
O=C1NCCC/C1=N\Nc1ccc(Br)cc1 | 50µM | ? | - | - | - | -
COC(=O)c1ccc(NC(=O)CN(C)S(=O)(=O)c2ccc(Br)s2)cc1 | - | - | - | . | . | -
COCCNC(=O)CSc1nc2sc(C)c(C)c2c(=O)n1-c1ccccc1 | - | - | - | - | - | -
COCCSc1nnc(NS(=O)(=O)c2ccc(C)cc2)s1 | -[12.7 µM] | - | ? | - | - | -
COc1ccc(C2/C=C\CN(C(=O)C3CC3)C(C)C(=O)N2Cc2ccc(F)cc2)cc1 (configuration not stated) | . | - | . | - | . | -
O=C(O)c1ccc(/C=C2\SC(=Nc3ccccc3)N(c3ccccc3)C2=O)cc1 | ? | - | - | 79µM | . | -
COc1ccc(-c2cc(=O)n(-c3nc4ccccc4[nH]3)[nH]2)cc1 | 79µM | ? | 28µM | - | ? | -
COc1ccccc1CNc1ccc2c(c1)CCC2 | -[0.501 µM] | ? | - | - | -[2.29 µM] | -
COc1cccc(-n2c(=O)c3cc(OC)c(OC)cc3n(CC(=O)Nc3ccc(F)cc3)c2=O)c1 | - | - | - | . | . | -
CCC(=O)Nc1nc2ccc(S(C)(=O)=O)cc2s1 | - | - | - | - | - | -
COC(=O)c1[nH]c2cc(OC)c(OC)cc2c1NC(=O)Oc1ccccc1 | 2.8µM | ? | - | 45µM | . | -
